The values below come from PubChem BioAssay (Tox21).

Experiment [1] concerns the target Retinoic acid receptor RXR-alpha (Homo sapiens) (UniProt P19793). Briefly: qHTS assay to identify small molecule agonists of the RXR signaling pathway (AID 1159527; calls by dose curve; also: nearly all actives have a fitted effect of over 35% in size; also: potency is read from the fitted curve at half-maximal effect). The method in brief:
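GeneBLAzer RXR-alpha-UAS-bla HEK 293T cells in medium with 2% charcoal-stripped FBS, pre-incubated 5 hr at 37 C, then exposed to compounds 16 hr. Beta-lactamase reporter read by FRET substrate, 2 hr room temperature, 460/530 nm emission.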
(In general: qHTS replaces the single test concentration by a dilution series.)

Experiment [2] in a line: qHTS assay to identify small molecule agonists of the RXR signaling pathway - cell viability counter screen (AID 1159529). Also: nearly all actives have a fitted effect of over 50% in size. The method in brief: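 RXR-alpha-UAS-bla HEK 293T cells in medium with 2% charcoal-stripped FBS were preincubated 5 hr, then exposed to compounds for 16 hr at 37 C. Viability was read as CellTiter-Glo luminescence after 30 min at room temperature.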

Experiment [3] can be described thus: qHTS assay to identify small molecule antagonists of the retinoid acid receptor (RAR) signaling pathway - cell viability counter screen (AID 1159551). Also: nearly all actives have a fitted effect of over 35% in size. In outline: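 Seed C3RL4 cells; next day add compound, then retinol to 1 uM final; incubate 6 h at 37 C; add CellTiter-Glo; read luminescence after 30 min at RT.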
Experiment [4] in a line: qHTS assay to identify small molecule antagonists of the retinoic acid receptor (RAR) signaling pathway (AID 1159552; also: nearly all actives have a fitted effect of over 50% in size; also: potency is read from the fitted curve at half-maximal effect). In outline:
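RARE-luc C3RL4 cells; cpds + 1 uM (final) retinol, 6 hr, 37 C/5% CO2; luciferase reagent, 30 min RT, luminescence readout. Inhibitors of retinol-driven signal scored.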

Experiment [5] in a line: qHTS assay to identify small molecule agonists of the retinoic acid receptor (RAR) signaling pathway (AID 1159553). Also: potency is read from the fitted curve at half-maximal effect. Conditions: C3RL4 RARE luciferase reporter, agonist, 6 h; activation: at 73.3 µM (top of the series) unless noted. The method in brief:
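Activation of retinol signaling was monitored via a RARE luciferase reporter in C3RL4 cells. After 6 hr compound treatment at 37 C, detection reagent was added for 30 min at room temperature before luminescence reading.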

Experiment [6] is described as follows: qHTS assay to identify small molecule antagonists of the estrogen related receptor (ERR) signaling pathway from Tox21 library - cell viability counter screen (AID 1224834). Also: nearly all actives have a fitted effect of over 30% in size. Also: potency is read from the fitted curve at half-maximal effect. The method in brief:
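CellTiter-Fluor fluorescence measured; ERR cells; 17.5 h compound incubation at 37 C; 30 min reagent step.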

For experiment [7], the target named is Luciferin 4-monooxygenase (Photinus pyralis) (UniProt P08659). Briefly: qHTS assay to identify small molecule inhibitors of firefly luciferase (AID 1224835). Also: nearly all actives have a fitted effect of over 25% in size. Also: potency is read from the fitted curve at half-maximal effect. The method in brief:
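Biochemical qHTS: compounds run as interplate titrations against purified firefly enzyme, with D-luciferin and ATP each at its KM concentration. Light output recorded by CCD imaging.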

The nature of experiment [8]: qHTS assay to identify small molecule agonists of the constitutive androstane receptor (CAR) signaling pathway - cell viability counter screen (AID 1224836). Also: nearly all actives have a fitted effect of over 45% in size. In outline:
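HepG2 cells stably carrying hCAR and a CYP2B6-2.2kb reporter were plated 4 h, then given compounds at 15 concentrations plus PK11195 (final 0.75 uM). After 23 h at 37 C, viability was read by CellTiter-Fluor fluorescence.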

Structures are written as SMILES. Records with an inconclusive call do not appear. More than one record can exist for a structure, and the calls need not agree. Active and inactive are the calls of the source. Unless noted, calls follow the shape of the dose curve; as a rule, active = well fitted curve in the direction sought with a large enough effect in the repeat runs; inconclusive = weak or mixed curves; inactive = no such curve, though single readings can be large; an effect the other way counts as inactive or inconclusive.
% is scaled to controls: 0 for no effect and ±100 for the full control effect.

Sequence of Retinoic acid receptor RXR-alpha (Homo sapiens) (P19793 whole entry, looked up): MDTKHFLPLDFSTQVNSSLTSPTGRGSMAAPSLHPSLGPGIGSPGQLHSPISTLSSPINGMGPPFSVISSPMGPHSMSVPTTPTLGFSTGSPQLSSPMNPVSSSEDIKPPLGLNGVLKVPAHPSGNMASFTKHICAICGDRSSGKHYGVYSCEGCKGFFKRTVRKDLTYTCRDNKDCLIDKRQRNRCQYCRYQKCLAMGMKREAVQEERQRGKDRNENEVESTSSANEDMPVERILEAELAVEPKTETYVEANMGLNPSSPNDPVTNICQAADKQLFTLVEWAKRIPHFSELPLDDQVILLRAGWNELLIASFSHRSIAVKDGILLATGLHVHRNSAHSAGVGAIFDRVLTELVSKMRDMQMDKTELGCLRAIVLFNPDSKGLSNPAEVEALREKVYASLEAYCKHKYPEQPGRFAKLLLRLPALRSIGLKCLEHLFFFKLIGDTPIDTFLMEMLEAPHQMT
Sequence of Luciferin 4-monooxygenase (Photinus pyralis) (P08659 whole entry, looked up): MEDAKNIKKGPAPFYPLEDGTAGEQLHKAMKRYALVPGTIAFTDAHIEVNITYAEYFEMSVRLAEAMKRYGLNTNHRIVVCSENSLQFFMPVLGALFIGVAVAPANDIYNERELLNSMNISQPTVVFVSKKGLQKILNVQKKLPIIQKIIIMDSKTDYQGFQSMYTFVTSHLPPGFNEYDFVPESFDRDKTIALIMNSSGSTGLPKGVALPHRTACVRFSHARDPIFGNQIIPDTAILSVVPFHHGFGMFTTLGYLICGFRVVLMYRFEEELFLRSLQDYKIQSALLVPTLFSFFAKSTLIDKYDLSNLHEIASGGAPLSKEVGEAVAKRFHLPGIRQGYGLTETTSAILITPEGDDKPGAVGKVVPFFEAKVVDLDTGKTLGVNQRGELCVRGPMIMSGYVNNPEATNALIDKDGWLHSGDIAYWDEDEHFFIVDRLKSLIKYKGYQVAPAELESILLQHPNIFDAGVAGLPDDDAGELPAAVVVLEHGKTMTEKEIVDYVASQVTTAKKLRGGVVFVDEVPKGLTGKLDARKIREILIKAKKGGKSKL

For the compound `O=S(=O)(c1ccc(O)cc1)c1ccc(O)cc1`, the Potency entry in experiment [1], in experiment [2], in experiment [4], in experiment [5], in experiment [6] and in experiment [7] was “inactive” throughout. Also, the compound was classed as inactive in experiment [3].

As to `c1ccc2c(c1)Oc1ccccc1O2`, the Potency result in experiment [1], in experiment [2], in experiment [4] and in experiment [5] was “inactive” in each case. In addition, in experiment [3], the outcome was inactive.

For `CON(C)C(=O)Nc1ccc(Cl)c(Cl)c1`, the Potency result in experiment [1], in experiment [2], in experiment [4], in experiment [6] and in experiment [8] was “inactive” throughout. Also, the outcome in experiment [3] was inactive. Also, the Potency in experiment [5] is 24.3 µM (active).

For the compound `O=c1[nH]c2ccccc2c(=O)o1`, the Potency result in experiment [1], in experiment [2], in experiment [4], in experiment [5], in experiment [6] and in experiment [7] was “inactive” throughout. The Potency result in experiment [8] is “inactive”. Also, the result in experiment [3] was inactive.

As to `C1CC2OC2CC1C1CO1` (stereo unspecified), the Potency entry in experiment [1], in experiment [2], in experiment [4], in experiment [5] and in experiment [7] was “inactive” throughout. Further, in experiment [3], the compound was called inactive.

In the case of `O=C(NC(=O)c1c(F)cccc1F)Nc1cc(Cl)c(OC(F)(F)C(F)C(F)(F)F)cc1Cl` (stereo unspecified), the Potency entry in experiment [1], in experiment [2], in experiment [4], in experiment [5], in experiment [6] and in experiment [7] was “inactive” in each case. Also, the Potency entry in experiment [8] was “inactive”. Moreover, the outcome in experiment [3] was inactive.

Regarding `Cn1cc(-c2ccccc2)c(=O)c(-c2cccc(C(F)(F)F)c2)c1`, the Potency entry in experiment [1], in experiment [2], in experiment [4], in experiment [5] and in experiment [7] was “inactive” each time. For the same compound, the call in experiment [3] was inactive.

`O=[N+]([O-])c1ccc([As](=O)(O)O)cc1`: the Potency result in experiment [1], in experiment [2], in experiment [4], in experiment [5], in experiment [6] and in experiment [7] was “inactive” throughout. The outcome in experiment [3] was inactive.

For the compound `CN(C)CCO`, the Potency result in experiment [1], in experiment [2], in experiment [4], in experiment [5], in experiment [6] and in experiment [7] was “inactive” each time. The Potency entry in experiment [8] was “inactive”. The compound was called inactive in experiment [3].

Take `Cc1cc(Cl)ccc1O`: the Potency entry in experiment [1], in experiment [2], in experiment [4], in experiment [5], in experiment [6] and in experiment [7] was “inactive” in each case. The call in experiment [3] was inactive.

Take `BrCCBr`: the Potency result in experiment [1], in experiment [2], in experiment [4], in experiment [5] and in experiment [7] was “inactive” throughout. Moreover, the compound was classed as inactive in experiment [3].

Regarding `COP(N)(=O)SC` (stereo unspecified), the Potency result in experiment [1], in experiment [2], in experiment [4], in experiment [5] and in experiment [7] was “inactive” throughout. Besides, the result in experiment [3] was inactive.

With `CCCN(CCC)N=O`, the Potency result in experiment [1], in experiment [2], in experiment [4], in experiment [5], in experiment [6] and in experiment [7] was “inactive” each time. In addition, the Potency result in experiment [8] was “inactive”. Besides, the compound was called inactive in experiment [3].

Turning to `C=CC(N)=O`, the Potency result in experiment [1], in experiment [2], in experiment [4], in experiment [5], in experiment [6] and in experiment [7] was “inactive” throughout. Further, the Potency result in experiment [8] was “inactive”. Also, the call in experiment [3] was inactive.

As to `Cc1cc(-c2cc(C)c(N)c(C)c2)cc(C)c1N`, the Potency result in experiment [1], in experiment [4], in experiment [5], in experiment [6], in experiment [7] and in experiment [8] was “inactive” in each case. Further, the result in experiment [3] was inactive.

In the case of `CC(C)C#N`, the Potency is 9.26 µM (active) and inactive in experiment [1]; 16.3 µM (active) and inactive in experiment [4]. For the same compound, the compound was called inactive in experiment [3]. In addition, the Potency result in experiment [5], in experiment [6], in experiment [7] and in experiment [8] was “inactive” in each case.

With `CCC[CH2][Sn]([Cl])([Cl])[Cl]`, the Potency result in experiment [1], in experiment [2], in experiment [6], in experiment [7] and in experiment [8] was “inactive” in each case. In addition, the compound was classed as inactive in experiment [3].

Turning to `CC(C)N1C(=O)c2ccccc2NS1(=O)=O`, the Potency entry in experiment [1], in experiment [4], in experiment [5], in experiment [6], in experiment [7] and in experiment [8] was “inactive” each time. For the same compound, in experiment [3], the outcome was inactive.

As to `C=C(C)CCl`, the activation in experiment [1] was 1.01% [at 6.98 µM] (inactive). Moreover, the Potency result in experiment [2], in experiment [7] and in experiment [8] was “inactive” throughout. In addition, the outcome in experiment [3] was inactive.

On to `O=NN1CCCC1`, for which the Potency entry in experiment [1], in experiment [4] and in experiment [5] was “inactive” in each case. In addition, the call in experiment [3] was inactive. Also, the Potency in experiment [6] was 45.3 µM (active) and inactive; in experiment [7], 83.4 µM (active) and inactive.

`COCCl`: the Potency result in experiment [1], in experiment [4], in experiment [5], in experiment [6], in experiment [7] and in experiment [8] was “inactive” throughout. In addition, in experiment [3], the outcome was inactive.

Turning to `CC(=O)C=C(C)C`, the Potency entry in experiment [1], in experiment [2], in experiment [5], in experiment [6], in experiment [7] and in experiment [8] was “inactive” throughout. Further, the call in experiment [3] was inactive.

Turning to `OC(O)C(Cl)(Cl)Cl`, the Potency result in experiment [1], in experiment [4], in experiment [5], in experiment [6] and in experiment [7] was “inactive” in each case. For the same compound, the compound was classed as inactive in experiment [3].

As to `Oc1ccccc1Cl`, the Potency result in experiment [1], in experiment [2], in experiment [7] and in experiment [8] was “inactive” in each case. In addition, in experiment [3], the compound was called inactive.

With `ClCc1cccnc1`, the Potency entry in experiment [1], in experiment [2], in experiment [6], in experiment [7] and in experiment [8] was “inactive” each time. The compound was classed as inactive in experiment [3].
